In the library only some 7.5% were active in any assay of this set; here they are far more common.
Luc counter: blocks Kinase-Glo luciferase, a counter-screen artifact | Q27757 | Kinase-Glo luciferase, ATP luminescence, 8 min | Potency, µM (doses to about 38.3 µM), most hits filed as inhibitors | actives 0.28% (n = 200,000); note: nearly all actives have a fitted effect of over 60% in size
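Light output from Kinase-Glo luciferase with luciferin and 10 uM ATP in 50 mM imidazole pH 7.2, KCl, MgCl2, Tween 20, BSA; compound pin-delivered, 8-min ambient incubation, then luminescence read.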
Rab9 prom act: activates the Rab9 promoter; Huh7 Rab9 promoter-luciferase reporter, luminescence, 24 h; Potency, µM (highest dose often 9.22 µM), actives largely listed as activators; actives 2.8% (n = 320,000); note: nearly all actives have a fitted effect of over 60% in size
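Cell-based reporter: Huh7 stable for Rab9 promoter-driven luciferase, plated in reduced-serum medium with 10% FBS at 1500 cells/well, compound-treated 24 h at 37 °C, luminescence read after 10 min reagent.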
ELG1 genotox: inducers of genotoxicity in HEK293T ELG1-luciferase cells; HEK293T ELG1-luciferase reporter, luminescence, 16 h; AID 504466; Potency, µM (highest dose often 46 µM), usual class: activators; actives 1.3% (n = 330,000); note: nearly all actives have a fitted effect of over 60% in size
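Quantitative HTS format in 1536-well plates. HEK293T ELG1-luciferase reporter cells receive test compound and are incubated 16 hr at 37 °C, 5% CO2; ONE-Glo added, 30 min room temperature, then luminescence read.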
SMN2 splice enh: SMN2 splice variant enhancement | actives 2.8% (n = 210,000) | Potency, µM (highest dose often 46.1 µM), most hits filed as activators | HEK293 SMN2-luciferase splicing reporter, luminescence, 30-36 h; note: nearly all actives have a fitted effect of over 55% in size
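HEK293 cells carry an SMN2 […]–luciferase reporter in which exon 7 inclusion puts luciferase in frame. Cells were plated 10-12 h before compound addition, then incubated 30-36 h at 37C. ONE-Glo luminescence was read; sodium butyrate at 4.5 mM final served as control.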
FLuc modulator: inhibits or activates purified firefly luciferase, miR-21 counter-screen. Potency, µM (top dose mostly 57.5 µM), most hits filed as inhibitors. purified FLuc, Km substrates, luminescence inhibition. actives 6.9% (n = 360,000). P08659; note: nearly all actives have a fitted effect of over 55% in size
Target sequence (P08659 whole entry, looked up): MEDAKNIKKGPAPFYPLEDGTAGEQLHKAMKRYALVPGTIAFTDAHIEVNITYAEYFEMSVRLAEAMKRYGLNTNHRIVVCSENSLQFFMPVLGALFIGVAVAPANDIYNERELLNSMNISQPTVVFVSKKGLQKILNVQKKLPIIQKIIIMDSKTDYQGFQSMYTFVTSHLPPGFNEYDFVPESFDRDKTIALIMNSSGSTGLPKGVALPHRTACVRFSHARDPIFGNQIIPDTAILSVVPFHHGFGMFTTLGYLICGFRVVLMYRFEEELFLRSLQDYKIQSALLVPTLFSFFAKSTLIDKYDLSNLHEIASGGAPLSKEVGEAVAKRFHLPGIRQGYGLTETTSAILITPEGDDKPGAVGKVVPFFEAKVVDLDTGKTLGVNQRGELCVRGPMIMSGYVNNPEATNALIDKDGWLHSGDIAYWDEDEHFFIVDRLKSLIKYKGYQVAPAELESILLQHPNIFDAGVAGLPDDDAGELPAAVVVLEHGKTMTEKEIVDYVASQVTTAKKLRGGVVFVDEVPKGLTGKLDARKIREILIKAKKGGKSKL
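Biochemical qHTS of compounds, final roughly 60 µM downward over six points, against 10 nM purified firefly luciferase using Km concentrations of substrates (10 uM D-luciferin, 10 uM ATP) in Tris acetate pH 7.5 buffer; luminescence output.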
NPC1 promoter act: activators of NPC1 promoter | Huh7 NPC1 promoter luciferase reporter, 24 h | Potency, µM (series often up to 9.22 µM), usual class: activators | actives 2.4% (n = 320,000) | AID 485313; note: nearly all actives have a fitted effect of over 60% in size
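Compounds in DMSO were transferred onto Huh7 NPC1-luciferase reporter cells pre-incubated 2 h; after 24 h at 37 °C, Amplite reagent was dispensed and luminescence recorded 10 min later.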
Each line names hits and unclear results; the compound was inactive in the other large screens. Calls come from the whole dose curve; as a rule, active = well fitted curve in the direction sought with a large enough effect; inconclusive = small, poorly fitted or top-dose-only effect, or another doubt; inactive = no such curve, though single readings can be large; an effect the other way counts as inactive or inconclusive.

O=C(NCCc1nc(-c2ccccc2)cs1)c1ccc(Br)cc1	FLuc modulator 15.1µM
O=C(COC(=O)c1cccc(NC(=O)c2ccco2)c1)c1ccc(Br)cc1	Rab9 prom act inconclusive, FLuc modulator 1.7µM, NPC1 promoter act inconclusive
Cc1nc(N2CCN(C(=O)c3ccco3)CC2)c2c3c(sc2n1)CCCC3	none
O=C(c1ccccc1Cl)n1nc(-c2ccco2)nc1NCc1cccs1	none (no result: Luc counter, Rab9 prom act, ELG1 genotox, NPC1 promoter act)
Cc1ccc(-c2cc(C(=O)NCCCN3CCOCC3)c3ccccc3n2)cc1	FLuc modulator inconclusive (no result: Luc counter, SMN2 splice enh)
CN=CC1=C(O)c2ccccc2C1=O	none
N#C/C(=C\c1ccc(O)c(O)c1)C(=O)Nc1ccccc1	ELG1 genotox inconclusive, SMN2 splice enh 22µM, FLuc modulator inconclusive
CCOc1ccc(C(=O)OCc2cc(=O)n3cc(C)sc3n2)cc1	none (no result: Luc counter, Rab9 prom act, ELG1 genotox, SMN2 splice enh, NPC1 promoter act)
O=C(CN1C(=O)COc2ccc(S(=O)(=O)N3CCOCC3)cc21)N1CCN(c2ccccc2)CC1	none (no result: Luc counter, Rab9 prom act, ELG1 genotox, SMN2 splice enh, NPC1 promoter act)
Cc1ccc(-c2nn(-c3ccccc3)cc2CO)o1	Rab9 prom act inconclusive, ELG1 genotox inconclusive, SMN2 splice enh 8.9µM, FLuc modulator 12µM, NPC1 promoter act inconclusive
CCN(CC)c1ccc(NC(=O)c2cc(S(=O)(=O)N3CCc4ccccc43)cn2C)c(C)c1	none (no result: Luc counter, Rab9 prom act, ELG1 genotox, SMN2 splice enh, NPC1 promoter act)
CN(C)c1ccc(N=Cc2cccn2C)cc1	ELG1 genotox 15µM, FLuc modulator 3.4µM (no result: Luc counter, SMN2 splice enh)
CC(C)CC(=O)Nc1ccc(C(=O)Cn2nc(C(=O)O)c3ccccc3c2=O)cc1	none
Cn1c(=O)n(CCOc2ccc([N+](=O)[O-])cc2)c2ccccc21	FLuc modulator inconclusive (no result: Luc counter, SMN2 splice enh)
O=C(CSc1nc(=O)[nH]c2c1CCC2)Nc1cc(C(F)(F)F)ccc1Cl	none (no result: Luc counter, Rab9 prom act, ELG1 genotox, SMN2 splice enh, NPC1 promoter act)
O=C(Nc1scc(-c2ccccc2)c1C(=O)O)c1ccc(F)cc1	Rab9 prom act inconclusive, FLuc modulator 12µM (no result: Luc counter, SMN2 splice enh)
O=C(NC1CC1)c1sc2cc(Cl)ccc2c1Cl	Rab9 prom act inconclusive, ELG1 genotox inconclusive, FLuc modulator 6.75µM, NPC1 promoter act inconclusive (no result: Luc counter, SMN2 splice enh)
CN(C)c1ccc(-c2nnn(Cc3ccccc3Br)n2)cc1	Rab9 prom act inconclusive, ELG1 genotox inconclusive, FLuc modulator 13µM, NPC1 promoter act inconclusive
CCc1ccc(-c2nc(NC(=S)NC(=O)c3cccs3)sc2C)cc1	none
CCN1CCN(C(=O)CNC(=O)c2nn(-c3ccc(OC)cc3)c(=O)c3ccccc23)CC1	FLuc modulator 4.8µM (no result: Luc counter, SMN2 splice enh)
COc1ccc(-n2nc([N+](=O)[O-])c(=NCCCN3CCCC3=O)n2O)cc1	Rab9 prom act 1.58µM, ELG1 genotox inconclusive, NPC1 promoter act inconclusive
CC(=O)c1cccc(NC(=O)COc2ccccc2)c1	ELG1 genotox inconclusive, FLuc modulator inconclusive
CC(=O)Oc1oc(-c2ccccc2)nc1C=Nc1ccc(N(C)C)cc1	none (no result: Luc counter, SMN2 splice enh)
C/C(=N/NC(=O)c1ccncc1)c1ccc(NC(=O)c2ccccc2)cc1	FLuc modulator 21µM (no result: Luc counter, SMN2 splice enh)
CCc1ccccc1NC(=O)CN(Cc1ccccc1)S(=O)(=O)c1ccc(Br)cc1	none (no result: Luc counter, Rab9 prom act, ELG1 genotox, NPC1 promoter act)
O=C(NC(=S)NCCO)c1sc2ccccc2c1Cl	Rab9 prom act 2.82µM, ELG1 genotox inconclusive, SMN2 splice enh 12.6µM, FLuc modulator 6.01µM, NPC1 promoter act inconclusive
O=C1CCCN1CCCN=c1c([N+](=O)[O-])nn(-c2ccc(Cl)cc2)n1O	none
N#C/C(=C\c1ccc(N2CCOCC2)c([N+](=O)[O-])c1)c1nc2ccccc2[nH]1	FLuc modulator 15.1µM
CSc1cccc(NC(=O)Nc2ccccc2C(N)=O)c1	FLuc modulator 11µM (no result: Luc counter, SMN2 splice enh)
Cc1ccc(C)c(NC(=O)Cn2c(=O)oc3cc(S(=O)(=O)NCc4ccccc4)ccc32)c1	FLuc modulator inconclusive (no result: Luc counter, Rab9 prom act, ELG1 genotox, NPC1 promoter act)
O=C(Nc1ccccn1)c1ccc(Cl)s1	Rab9 prom act 3.98µM, ELG1 genotox inconclusive, FLuc modulator inconclusive, NPC1 promoter act 2.24µM (no result: Luc counter, SMN2 splice enh)
CC(=O)c1cccc(NC(=O)Cn2cc(C(=O)c3cccc(Cl)c3)c(=O)c3ccc(C)nc32)c1	none (no result: Luc counter, Rab9 prom act, ELG1 genotox, NPC1 promoter act)
